Test results taken from PubChem BioAssay AID540276 (National Center for Advancing Translational Sciences (NCATS), 2011).
About 5,400 (1.8%) of roughly 300,000 compounds were called active. Roughly 28% stayed inconclusive and do not appear here. The call rests on the fitted dose curve; tested in HEK293 cells. Only a selection was taken, and actives are over-represented in it overall.

Experiment: qHTS for inhibitors of binding or entry into cells for Marburg Virus
Details: Marburg virus pseudotyped entry inhibition, cell reporter; series mostly up to 37.8 µM; activity change, negative = inhibition: at the top concentration
On the % scale 0 is the no-effect control and ±100 the full control effect; potency means the concentration at half of the fitted maximal effect.

| SMILES | activity change, negative = inhibition | Potency |
| --- | --- | --- |
| CCOC(=O)CCC(NC(=O)c1ccc(CNc2nc3cc(C(F)(F)F)ccc3nc2C(=O)OCC)cc1)C(=O)OCC (configuration not stated) | 6.18% (inactive) | – |
| CCN(CC)CCCC(C)Nc1ccnc2cc(Cl)ccc12 (configuration not stated) | – | 5.62 µM (active) |
| O=C(NN=Cc1ccccc1O)NN=Cc1ccccc1O | – | 3.98 µM (active) |
| COc1ccccc1N(CC(=O)Nc1c(C)n(C)n(-c2ccccc2)c1=O)S(=O)(=O)c1ccccc1 | 1.4% (inactive) | – |
| O=C(C1C=CC(C(=O)N2CCOCC2)S1)N1CCOCC1 (configuration not stated) | 19.3% [at 46.1 µM] (inactive) | – |
| NC(=O)Nc1cccc(C(F)(F)F)c1 | -9.89% (inactive) | – |
| O=C(c1ccc2c(c1)N(Cc1ccc(Cl)cc1)C(=O)c1ccccc1S2(=O)=O)N1CCCCC1 | 13.1% [at 46.1 µM] (inactive) | – |
| COc1ccc(S(=O)(=O)NCCc2c[nH]c3ccccc23)cc1OC | -2.61% [at 46.1 µM] (inactive) | – |
| CCC(=O)Nc1cccc(NC(=O)CSc2nnc(-c3ccc(NS(C)(=O)=O)cc3)n2C)c1 | 9.87% (inactive) | – |
| COc1ccc(CCNC(=O)CCCn2c(=O)c3ccccc3n(Cc3ccc(F)cc3Cl)c2=O)cc1OC | 1.97% [at 46.1 µM] (inactive) | – |
| CC1CN(C(=S)SCC(=O)c2ccccc2)CC(C)O1 (configuration not stated) | -3.47% (inactive) | – |
| O=C1c2cccc3c([N+](=O)[O-])ccc(c23)C(=O)N1CC1CCCO1 (configuration not stated) | – | 23.1 µM (active) |
| Cc1ccc(Nc2nnc(SC(C)C(=O)NC3CC3)s2)cc1 (configuration not stated) | 11.7% (inactive) | – |
| C/C(=N\NC(=O)Cc1ccc(Br)cc1)c1cccnc1 | – | inactive |
| C/C(Cl)=C\Cn1c(Nc2cccc(C)c2)nc2c1c(=O)n(C)c(=O)n2C | – | 11.6 µM (active) |
| N#CC1=C(SCc2ccc(C#N)cc2)N=C(N)C(c2nc(-c3ccccc3)cs2)C12CCCCC2 (configuration not stated) | – | 7.08 µM (active) |
| Cc1ccc(-c2csc(NC(=O)Cc3cccs3)n2)cc1C | -8.89% (inactive) | – |
| O=C1NCC(c2ccccc2)(c2ccccc2)C(=O)N1 | -1.26% (inactive) | – |
| C=CCOc1cccc(CNCc2cccnc2)c1 | 15.2% [at 46.1 µM] (inactive) | – |
| COc1ccc(-c2nn(-c3ccccc3)cc2CN2CCCO2)c(F)c1 | -6.45% [at 46.1 µM] (inactive) | – |
| COc1ccc(C(=O)CC(=O)c2ccc(C)cc2)c(O)c1 | 1.43% [at 46.1 µM] (inactive) | – |
| O=C(Oc1cccc(C(=S)N2CCOCC2)c1)c1cccc(Cl)c1 | 5.5% (inactive) | – |
| O=C(NC(Nc1nc2ccc([N+](=O)[O-])cc2s1)(C(F)(F)F)C(F)(F)F)c1ccccc1 | – | 0.517 µM (active) |
| COC(=O)c1sc2ncccc2c1OCc1ccc(Cl)cc1Cl | 5.87% (inactive) | – |
| CN(Cc1ccc(F)cc1)C(=O)CN1C(=O)c2ccccc2S1(=O)=O | 1.59% (inactive) | – |
| CCOC(=O)c1ccc(NC(=O)CNC(=O)c2ccco2)cc1 | 3.64% (inactive) | – |

| SMILES | activity change, negative = inhibition | Potency |
| --- | --- | --- |
| CC(CC(=O)Nc1ccc(F)cc1F)S(=O)(=O)c1ccc2c(c1)NC(=O)CO2 (configuration not stated) | -5.28% [at 46.1 µM] (inactive) | – |
| OCCNc1nc2ccccc2n1-c1ncnc2sc3c(c12)CCC3 | – | 11.2 µM (active) |
| COc1ccccc1NS(=O)(=O)c1ccc(C(=O)N2CCN(c3ccccc3O)CC2)cc1 | -25.2% (inactive) | – |
| COc1ccccc1CNC(=O)c1ccc(SC)cc1OC | 0.424% (inactive) | – |
| CCC(=O)Oc1cccc(C(=O)Nc2ccc(-c3nnc(-c4ccco4)o3)cc2)c1 | -28.3% (inactive) | – |
| COc1ccc(Nc2cc(C)nc(-n3nc(C)cc3C)n2)cc1 | – | 1.3 µM (active) |
| Cn1c(CCNS(=O)(=O)c2ccc(F)cc2)nnc1SCc1cccnc1 | – | inactive |
| COc1ccccc1C(=O)NCCC(=O)NC(C)CCc1ccccc1 (configuration not stated) | 8.66% (inactive) | – |
| O=C1c2ccccc2C(=O)N1CCCCCCN1C(=O)c2ccccc2C1=O | 11.3% [at 46.1 µM] (inactive) | – |
| CCOc1cc(N2CCOCC2)c(OCC)cc1NC(=O)COc1cccc2cccnc12 | – | 4.47 µM (active) |
| CCCN(C(=O)CSc1nnc(N)s1)c1c(N)n(Cc2ccccc2)c(=O)[nH]c1=O | -6.1% (inactive) | – |
| CC(NS(=O)(=O)c1ccc(OCC(=O)N2CCCC2)cc1)c1ccccc1 (configuration not stated) | 1.04% [at 46.1 µM] (inactive) | – |
| COc1ccc(C(=O)O)cc1S(=O)(=O)NC1CCN(Cc2ccccc2)CC1 | -1.19% (inactive) | – |
| CC(=O)OC[C@H]1O[C@H](CCO/N=C(\C)CCN2CCCCc3nc(C)c(C)cc32)C=C[C@@H]1OC(C)=O | 16.2% [at 14.2 µM] (inactive) | – |
| CCS(=O)(=O)Nc1ccc(C2=NN(C(C)=O)C(c3cccs3)C2)cc1 (configuration not stated) | -4.67% [at 46.1 µM] (inactive) | – |
| COCCC(=O)N1CCC(Oc2ccc(C(=O)NCc3ccon3)cc2)CC1 | 24.6% (inactive) | – |
| CC(OC(=O)c1ccc(Cl)cc1O)C(=O)NCCC1=CCCCC1 (configuration not stated) | 27.6% (inactive) | – |
| COc1ccccc1CC(=O)NCCc1c[nH]c2ccccc12 | -23.9% [at 46.1 µM] (inactive) | – |
| CC(C)c1ccc(S(=O)(=O)N2CCN(C(=O)CN3C(=O)NC(C)(c4ccccc4)C3=O)CC2)cc1 (configuration not stated) | 0.605% (inactive) | – |
| O=C(Cc1cccs1)N1CCCC(c2nc(-c3ccc(S(=O)(=O)N4CCCC4)cc3)no2)C1 (configuration not stated) | -24.4% (inactive) | – |
| Cn1c(COc2ccccc2C(C)(C)C)nc2ccccc21 | 9.63% [at 46.1 µM] (inactive) | – |
| CC(=O)N1CCc2ccc(N)cc21 | -11.8% [at 46.1 µM] (inactive) | – |
| CN(C)c1ccc(CSc2ccccc2)cc1 | 5.47% (inactive) | – |
| Cc1cccc(C=CC(=O)c2ccc(Cl)cc2)c1 | -22.1% (inactive) | – |
| Cc1c(CCO)c(=O)[nH]n1C(=O)c1c(F)cccc1F | – | 2.06 µM (active) |
| O=C(c1ccccc1)C(O)(CN1CCCCC1)c1ccccc1 (configuration not stated) | 0.299% [at 46.1 µM] (inactive) | – |
